Screening results as filed in PubChem BioAssay.
Compounds with a hit are over-represented: about 4% of the library has one in this group of screens.
Beta apoptosis: blocks beta cell apoptosis; INS-1E cytokine-induced death, ATP luminescence, 48 h; percent of positive-control rescue, neutral wells zero; protection from apoptosis, % (concentration not given with the values); hit rate 0.8% among 300,000;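 active means Every replicate reaches about 75%, or at least half do and their mean reaches it too, limit read from the data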;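 further: 0% = cytokine-treated negative control wells and 100% = positive control rescue; higher means more ATP so stronger rescue from cytokine killing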
Gli-Sufu antag: blocks Gli-Sufu signaling in a luciferase reporter; Sufu-KO-LIGHT fibroblasts, Gli luciferase reporter luminescence; inhibition, % at 5 µM; hit rate 0.74% among 340,000; AID 588413;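 active means inhibition above about 55%, limit read from the data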;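 further: 0% = DMSO-treated cells and 100% = wells with medium but no cells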
PAX8 inh HTS: inhibitors of PAX8 transcriptional activity in RMG-I cells. RMG-I TPO-luciferase reporter, SteadyGlo, 24 h. AID 652154. inhibition, % at 12.6 µM. hit rate 1.2% among 360,000;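 active means mean replicate inhibition at least 60% with every replicate also reaching 60%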;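 further: luciferase light reporting Pax8 driven TPO promoter activity; plate controls were median of neutral control wells for no effect and mitoxantrone controls for full effect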
CSC inhib: cancer stem cell inhibition; cancer stem cell-like cells viability, luminescence; inhibition, % at 7.5 µM; hit rate 1.1% among 300,000; AID 2717; in the data active means inhibition above about 75%; tested in HMLE shEcad cells
Shn3 3UTR inh: Schnurri-3 reporter inhibition in Clone20 osteoblasts; Clone20 osteoblast Shn3 3'UTR firefly luciferase, 24 h; inhibition, % at 12.5 µM; hit rate 0.52% among 360,000;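 active means mean inhibition of at least 75% with every replicate also reaching 75%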;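 further: 0% = median of neutral control wells and 100% = pilot-screen positive control compound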
Mdm2-MdmX inh: inhibitors of human Mdm2/MdmX interaction; O15151+Q00987; SaOS-2 split-luciferase Mdm2/MdmX complementation, luminescence; inhibition, % at 8 µM; hit rate 3% among 330,000; AID 485346;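 active means inhibition of at least 50% at 8 µM in the primary screen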
* marks the source's active call; other numbers are inactive results; / = no result given; ! = not active in a repeat.

SMILES	Beta apoptosis	Gli-Sufu antag	PAX8 inh HTS	CSC inhib	Shn3 3UTR inh	Mdm2-MdmX inh
C[C@@H]1CCCCO[C@@H](CN(C)C(=O)c2ccccc2)[C@@H](C)CN([C@@H](C)CO)C(=O)c2cc(NC(=O)Nc3ccccc3)ccc2O1	/	/	0	/	/	/
O=c1[nH]c(/C(Cl)=C/c2cc(Cl)ccc2O)nc2cc(Cl)ccc12	-4	20	-1	101*	-56	35
C[C@]12CCC3c4ccc(O)cc4CCC3C1CC/C2=N\N (stereo partly drawn)	-16	-6	-2	5	-6	30
CCC(=O)NC(c1ccc(C)cc1)c1cc([N+](=O)[O-])c2cccnc2c1O (stereo not drawn)	83*	-4	12	100*	8	/
S=C(c1cn(CCOc2cccc3ccccc23)c2ccccc12)N1CCCC1	105*	37	45	4	75	-2
Cc1ccc(S(=O)(=O)N(C)C[C@@H]2OCCCC[C@@H](C)Oc3ccc(N(C)C)cc3C(=O)N([C@@H](C)CO)C[C@H]2C)cc1	/	/	59	/	/	/
CCN(CC)S(=O)(=O)c1cc(C)ccc1NC(=S)Nc1cccnc1	82*	9	9	23	8	32
Cc1nc(N)nc(N)c1/C=C/C(C)(C)c1ccc(Cl)cc1	/	/	68*	/	70	/
CO[C@H]1CN(C)C(=O)c2cc(NS(=O)(=O)c3cn(C)cn3)ccc2OC[C@@H](C)N(Cc2cccc(F)c2)C[C@@H]1C	/	/	-4	/	/	/
C[C@@H]1CCCCO[C@H](CN(C)Cc2ccc(C(F)(F)F)cc2)[C@H](C)CN([C@@H](C)CO)C(=O)c2cc(NS(=O)(=O)c3ccc(F)cc3)ccc2O1	/	/	83*	/	/	/
CCCC[n+]1ccn(C2=C([O-])c3ccccc3C(=O)/C2=N\S(=O)(=O)c2ccc(Cl)cc2)c1	114*	-8	17	27	2	34
C[C@@H]1CCCCO[C@H](CN(C)Cc2ccc(C(F)(F)F)cc2)[C@H](C)CN([C@H](C)CO)C(=O)c2cc(NS(=O)(=O)c3ccc(F)cc3)ccc2O1	/	/	79*	/	/	/
C[C@@H]1CN([C@@H](C)CO)C(=O)c2cc(NC(=O)C3CCCCC3)ccc2O[C@H]1CN(C)C(=O)Nc1cccc2ccccc12	/	/	23	/	/	/
COC(=O)c1sc(NC(=O)c2cc3c(s2)CCCC3)nc1C	13	-100	/	14	-35	-73
Cc1nc2ccccc2c(=O)n1/N=C/c1ccc2ccccc2c1O	115*	7	40	20	85	37
COc1cc(/C=N/NC(=O)c2cc(C34CC5CC(CC(C5)C3)C4)[nH]n2)ccc1O	-6	0	/	101*	6	19
CCc1ccc(/C=C2\SC(=S)N(CCCC(=O)Nc3ccc(C(=O)O)cc3)C2=O)cc1	-6	44	43	5	27	40
C[C@@H]1CN([C@@H](C)CO)S(=O)(=O)c2ccc(/C=C/c3ccccc3)cc2O[C@H]1CN(C)C(=O)NC1CCCCC1	/	/	-4	/	/	/
C[C@@H]1CN([C@@H](C)CO)C(=O)Cc2cc(NS(=O)(=O)c3ccc(F)cc3)ccc2O[C@H]1CN(C)Cc1ccc(Oc2ccccc2)cc1	/	/	86*	/	/	/
CN1CCN(c2ccc(CNS(=O)(=O)Cc3cccc(C(F)(F)F)c3)cc2)CC1	86*	38	31	44	82	21
C[C@@H]1CCCCO[C@@H](CN(C)S(=O)(=O)c2ccc(Cl)cc2)[C@H](C)CN([C@H](C)CO)C(=O)c2cc(NC(=O)Nc3ccc(C(F)(F)F)cc3)ccc2O1	/	/	70*	/	/	/
CCCNC(=O)N1C[C@H](O)COC[C@H]2O[C@H](CC(=O)NCc3ccc(Cl)c(Cl)c3)CC[C@@H]21	/	/	11	/	/	/
O=C(Nc1cc(Sc2ccccn2)cc([N+](=O)[O-])c1)c1cccc(F)c1	84*	22	15	40	70	40
COc1ccc(-c2cn(CCc3c[nH]c4ccccc34)nn2)cc1	1	-10	-23	96*	22	-15
CCCC(=O)N1c2ccccc2[C@@H](N(C(C)=O)c2ccccc2)C[C@H]1C	/	30	9	-13	6	21
SMILES	Beta apoptosis	Gli-Sufu antag	PAX8 inh HTS	CSC inhib	Shn3 3UTR inh	Mdm2-MdmX inh
Cc1ccccc1S(=O)(=O)N1CC(=O)N2[C@H](CO)[C@H](c3ccc(C#CC4CC4)cc3)[C@H]2C1	/	/	5	/	/	/
CCC(=C(c1ccc(O)cc1)c1ccc(OCCN(C)C)cc1)c1ccccc1	/	/	-14	/	14	/
O=C(c1ccc(F)cc1)N1[C@@H](CO)[C@@H]2c3ccccc3NC[C@@H]21	/	/	4	/	/	/
N#Cc1c(-c2ccccc2)cc(-c2ccccc2)nc1SCCC(=O)O	-2	4	21	75*	1	41
C=C1C2(C(=O)Nc3ccc(SC(F)F)cc3)CCC(C2)C1(C)C (stereo not drawn)	2	-1	98*	-8	-4	-31
Cc1ccccc1N1CN(Cc2ccco2)CNC1=S	0	1	61*	-19	1	20
O=C(CNc1ccc(F)cc1Cl)Nc1cccc(S(=O)(=O)N2CCCCC2)c1	8	1	-2	/	2	6
O=[N+]([O-])c1ccc(Nc2ccc(N3CCOCC3)cc2)c([N+](=O)[O-])c1	2	-38	90*	3	-52	-9
Cc1ccc(S(=O)(=O)Nc2ccc3c(c2)C(=O)N([C@@H](C)CO)C[C@H](C)[C@@H](CN(C)C(=O)CCC(F)(F)F)OCCCC[C@@H](C)O3)cc1	/	/	-1	/	/	/
COCCCNC(=O)Cn1nnc(-c2ccc(NC(=O)c3cccnc3)cc2)n1	97*	/	/	-11	/	16
CCOC(=O)N1CCN(C(=O)c2cc(-c3ccc(OCC)cc3)nc3ccccc23)CC1	11	-72	/	/	-7	19
CC1S/C(=N\N=C\c2cccc([N+](=O)[O-])c2)N(C(C)(C)C)C1=O (stereo not drawn)	11	21	-22	81*	-13	17
Cc1ccc2c(c1)c1c(n2CC(O)Cn2c(C)nc3ccccc32)C(=O)CCC1 (stereo not drawn)	/	4	17	5	16	16
C[C@@H]1CN([C@H](C)CO)S(=O)(=O)c2ccc(/C=C/c3ccccc3)cc2O[C@H]1CN(C)C(=O)Nc1cc(F)ccc1F	/	/	37	/	/	/
C[C@H]1CN([C@@H](C)CO)C(=O)c2cccc(NC(=O)C3CC3)c2O[C@@H]1CN(C)Cc1ccccc1	/	/	-6	/	/	/
